The campaign covered roughly 390,000 compounds. About 4,000 (1%) were called active. About 4% were inconclusive and are not listed. What follows is part of a selection rich in actives, with near analogues and random picks from the rest. A number with no mark means an inactive call. Calls follow the shape of the dose curve; as a rule, active = well fitted inhibition curve with a large enough effect; inconclusive = small, poorly fitted or top-dose-only effect; inactive = no such curve, though single readings can be large or run the other way.
molecular target: Thioredoxin reductase 1, cytoplasmic (Rattus norvegicus) (UniProt O89049); test: qHTS Assay for Inhibitors of Mammalian Selenoprotein Thioredoxin Reductase 1 (TrxR1): qHTS; conditions: recombinant rTrxR1, NADPH fluorescence consumption, selenite substrate; series mostly up to 114 µM; activity change, negative = inhibition: at the top concentration; also: nearly all actives have a fitted effect of over 65% in size
Text: The selenoprotein thioredoxin reductase (TrxR; EC 1.8.1.9) is a FAD containing homodimeric pyridine nucleotide-disulfide oxidoreductase with many cellular roles. Together with NADPH and its prime substrate thioredoxin (Trx), the enzyme forms the core of the Trx system. The mammalian Trx system exerts a wide spectrum of functions including redox regulation, antioxidant defense, regulation of transcription factors as well as support of cell growth and replication. Many of these functions involve the reduction of Trx, which may subsequently reduce a number of different substrates including ribonucleotide reductase, peroxiredoxins or NFkB. Mammalian TrxR itself also has a broad substrate specificity, reducing both protein and non-protein substrates, including low molecular weight compounds such as dehydroascorbate, lipoic acid, ubiquinone, and juglone. In addition, several drugs in clinical use for anticancer treatment are indeed known to target TrxR1.
This BioAssay is a validation of an NADPH fluorescence-based, dual-purpose qHTS rTrxR1 assay designed to find potential inhibitors and substrates of rTrxR1. For this particular BioAssay, actives are potential inhibitors. See related BioAssay for substrate data deposition.
NIH Molecular Libraries Probe Production Network [MLPCN]
NIH Chemical Genomics Center [NCGC]
Assay Provider: Elias Arner, Karolinska Institute
Assay protocol: 2 uL of reagents (buffer in column 4 as negative control and 90 nM rTrxR1 in columns 1-3 and 5-48) were dispensed into Greiner black solid-bottom 1,536-well assay plates, followed by 1 uL of NADPH (400 uM final concentration) to each well. The plates were centrifuged at 1000 rpm for 15 seconds and subsequently incubated for 5 min at room temperature (~22 deg C) to allow for rTrxR1 reduction. Compounds (23 nL) were then transferred via Kalypsys pin tool equipped with 1536-pin array (10 nL slotted pins, V&P Scientific, San Diego, CA). In addition, a duplicate 2-fold serial dilution of the control compounds auranofin, a known gold-based TrxR1 inhibitor, and juglone (5-hydroxy-1,4-naphthoquinone), a natural TrxR1 substrate, were pin-transferred to columns 2 and 3, respectively. After incubation for 15 min at room temperature (~22 deg C), 1 uL of selenite (400 uM final concentration) were dispensed to each well. The plate was immediately transferred to a ViewLux high-throughput CCD imager (PerkinElmer), wherein kinetic measurements of NADPH fluorescence (Ex 340 nm, Em 450 nm) were acquired (8 minute kinetic read, see Table 1). Read 1 was utilized to assess the capacity of a compound to serve as an rTrxR1 substrate, i.e. a decrease in NADPH fluorescence compared to the no-compound background is an indication of a substrate behavior for that particular compound. For inhibitory activity of a compound, delta values, computed as the difference in fluorescence intensity between the first and last reads of an 8-minute time kinetic window, were used. All reagents were diluted in an assay buffer consisting of 50 mM Tris-HCl, pH 7.5, 2 mM EDTA, and 0.01% Tween-20.
Throughout the screen, reagent bottle and all liquid lines were made light-tight to minimize reagent degradation. All screening operations were performed on a fully integrated robotic system (Kalypsys, San Diego, CA) containing one RX-130 and two RX-90 anthropomorphic robotic arms (Staubli, Duncan, SC). Library plates were screened starting from the lowest and proceeding to the highest concentration, and a 'double-pinning' step of the highest concentration was required to access higher concentrations of compounds. Vehicle-only plates, with DMSO being pin-transferred to the columns 5-48, were inserted uniformly at the beginning and the end of each library in order to monitor and record any shifts in the background, which can be affected by reagent dispensers or loss in enzyme activity over time. […]
% is scaled to controls: 0 for no effect and ±100 for the full control effect; potency is read from the fitted curve at half-maximal effect.

Sequence of Thioredoxin reductase 1, cytoplasmic (Rattus norvegicus) (O89049 whole entry, looked up): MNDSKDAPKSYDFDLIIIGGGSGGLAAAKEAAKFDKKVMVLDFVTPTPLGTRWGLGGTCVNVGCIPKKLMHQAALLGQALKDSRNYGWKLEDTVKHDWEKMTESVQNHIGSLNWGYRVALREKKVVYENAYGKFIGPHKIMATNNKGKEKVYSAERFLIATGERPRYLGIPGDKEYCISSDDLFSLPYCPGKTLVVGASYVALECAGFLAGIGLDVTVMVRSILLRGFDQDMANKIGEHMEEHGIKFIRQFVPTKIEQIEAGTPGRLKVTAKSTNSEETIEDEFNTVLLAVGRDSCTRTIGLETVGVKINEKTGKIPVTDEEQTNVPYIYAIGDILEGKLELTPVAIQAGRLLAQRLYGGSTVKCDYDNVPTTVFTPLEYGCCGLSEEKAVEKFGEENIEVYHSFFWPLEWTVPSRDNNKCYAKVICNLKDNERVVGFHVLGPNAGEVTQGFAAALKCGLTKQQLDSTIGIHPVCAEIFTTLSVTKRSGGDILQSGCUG

For `O=C1N=c2ccccc2=C/C1=C\c1c(O)[nH]c(=S)[nH]c1=O`, the Potency was 17.8 µM (active).
In the case of `Cc1ccc2c(c1)=C/C(=C\c1c(O)[nH]c(=O)[nH]c1=O)C(=O)N=2`, the Potency is reported as 10 µM (active).
`O=c1c2ccccc2nc(/C=C/c2ccco2)n1-c1ccccc1O` was tested, and the Potency was 15.8 µM (active).
`CCC(=NCc1ccco1)c1c(O)n(Cc2ccccc2)c(=O)[nH]c1=O` was tested, and the Potency was 14.1 µM (active).
In the case of `CC(=O)NBr`, the Potency is reported as “inactive”.
For `O=C1NC(=O)N(c2ccccc2)C(=O)/C1=C/c1ccc([N+](=O)[O-])s1`, the Potency was 22.4 µM (active).
For `C=CCN1C(=O)NC(=O)/C(=C/c2ccc(OCC(=O)Nc3ccc(C)cc3)cc2)C1=O`, the Potency was 20 µM (active).
With `N#Cc1c(Cl)c(Cl)c(Cl)c(C#N)c1Cl` the Potency was 0.282 µM (active).
For `C=CCN1CCC23c4c5ccc(O)c4O[C@H]2C(=O)CC[C@@]3(O)C1C5` (some centres undefined), the Potency was “inactive”.

Point of comparison: `O=c1c2ccccc2nc(/C=C/c2ccc(F)cc2)n1-c1ccccc1O`, “activity change, negative = inhibition” value 9.77% [at 57.1 µM]. Against it:
- COc1ccccc1N=Nc1c(O)[nH]c(=S)[nH]c1=O — lower, -6.81% [at 57.1 µM]
- O=C(Cn1c(=O)n(CC2CS2)c2ccccc21)N1CCCCC1 (centres undefined) — higher, 10.1% [at 57.1 µM]
- COCCNC(=O)CN1C2CCC1CC(O)(c1cccnc1)C2 (centres undefined) — lower, 8.33% [at 57.1 µM]
- Cc1cccc(Cn2cccc(C(=O)Nc3ccc4c(c3)OCCO4)c2=O)c1 — lower, 8.05% [at 57.1 µM]
- CN(C)CCCN=Cc1c(O)n(Cc2ccco2)c(=O)[nH]c1=O — higher, 40% [at 57.1 µM]
- COc1ccc(NC(=O)c2cn(CCC#N)nc2-c2ccc([N+](=O)[O-])cc2)cc1 — higher, 13.3% [at 57.1 µM]
- C=CCN(CC=C)C(=O)Nc1ccc(OCC)cc1 — higher, 11.4% [at 57.1 µM]
- Cc1ncsc1CCCl — lower, -10.7% [at 57.1 µM]

Point of comparison: `O=[N+]([O-])c1ccc(Cl)c(Cl)c1`, “activity change, negative = inhibition” value 6.58%. Against it:
- O=c1[nH]c(O)c(C=Nc2cc(F)cc(F)c2)c(=O)[nH]1 — lower, 5.27%
- CC(=O)Nc1ccc(C(=O)C(Cc2ccccc2)N(C)C)cc1 (centres undefined) — lower, -9.89%
- OCC#CC[N+]1(CC#Cc2ccccc2)CCCC1 — lower, -2.45%
- CCOc1ccc(C2SCC(=O)Nc3c2c(C)nn3C2CCOC(C)(C)C2)cc1 (centres undefined) — lower, -18%
- c1ccc(CCNC2CCCCCC2)cc1 — higher, 8.58%
- COc1ccc2[nH]c3c(c2c1)CCN[C@H]3C — lower, -25.8%
- Cn1cc(/C=C/c2nc3ccccc3c(=O)n2-c2ccccc2)c2ccccc21 — lower, -11.5%
- CCCCn1c(O)c(C(CC)=NCc2ccco2)c(=O)[nH]c1=O — lower, -10.3%
- O=C(COC(=O)Cc1ccccc1)Nc1ccc(F)cc1 — higher, 18.2%
- CCOc1ccc(-c2cc(C)n3nc(C(=O)Nc4ccc(C)c(C)c4)cc3n2)cc1 — higher, 47.3%
- CC(C)c1c(CN(C)C(C)Cc2ccccc2)n(C)n(-c2ccccc2)c1=O (centres undefined) — lower, -6.1%
- ClCCN(CCCl)c1ccc(C=Nc2ccc(/C=C/c3ccnc4ccccc34)cc2)cc1 — lower, -2.65%
- COC(=O)C1=C(c2ccc(F)cc2OCc2ccccc2)C[C@@H]2CC[C@H]1N2C(=O)NCc1ccc(Cl)cc1 — higher, 18.9%
- CCC(=O)c1ccc(OCC(=O)N2CCN(CC(=O)Nc3ccc(C)cc3)CC2)cc1 — higher, 8.72%
- COc1cc(Cl)ccc1Nc1ncc(C(=O)N2CCN(c3ccccc3OC)CC2)c2ccccc12 — higher, 107%
- Cc1ccccc1NC(=O)COC(=O)c1cc(C)n(C2CC2)c1C — lower, -13.9%
- O=P1(Oc2ccccc2)CC(O)C(O)C(COCc2ccccc2)O1 (centres undefined) — higher, 14.5%
- CO[C@H]1[C@@H](O)[C@@H](C)O[C@H](O[C@H]2[C@H](Oc3cccc4c(O)c5c(=O)oc6ccc(C)c7c(=O)oc(c34)c5c67)O[C@H](C)[C@H](O)[C@@H]2O)[C@@H]1O — lower, 3.86%

`CCC(C)n1c(O)c(/C=N/Nc2nc3c(c(=O)n(C)c(=O)n3C)n2C)c(=O)[nH]c1=S` (centres undefined) was tested, and the activity change, negative = inhibition was 12% [at 11.4 µM].

`O=C1NC(=O)C(Cc2ccccc2)C(=O)N1` gave an activity change, negative = inhibition of -9.71% [at 2.29 µM].

Reference: PubChem BioAssay AID588453 (National Center for Advancing Translational Sciences (NCATS), 2011)
